# Source: paper PMC8384837, “Expanding the binding specificity for RNA recognition by a PUF domain”
# Key:
# Test in all cases: yeast three-hybrid, YBZ-1, SC-Leu-His + 0.5 mM 3-AT, 4 days
# Conditions in all cases: tags: N-Gal4 AD-HA kept; label: inside an RPR1-promoter hybrid RNA with tandem MS2 sites; ssRNA
# [1] = target: T1, PUM1 PUF domain R6-VYN (Homo sapiens, UniProt Q14671 828-1176, N1043V;Q1047N)
# T1 sequence: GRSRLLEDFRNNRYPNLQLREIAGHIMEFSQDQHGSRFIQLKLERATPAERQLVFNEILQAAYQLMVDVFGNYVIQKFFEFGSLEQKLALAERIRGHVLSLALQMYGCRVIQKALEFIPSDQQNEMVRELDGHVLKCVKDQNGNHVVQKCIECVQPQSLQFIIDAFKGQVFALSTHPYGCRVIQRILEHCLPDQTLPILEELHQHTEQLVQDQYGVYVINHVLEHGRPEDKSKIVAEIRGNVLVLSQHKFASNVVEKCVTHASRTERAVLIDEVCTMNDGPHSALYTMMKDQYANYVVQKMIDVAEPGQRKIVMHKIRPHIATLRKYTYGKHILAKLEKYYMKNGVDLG
# Summary of the method: (§1)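 Sequencing with Illumina followed PCR amplification of the repeat regions from transformants grown four days on SC-Leu (input) or SC-Leu-His + 0.5 mM 3-AT (selection). The transformants were strain YBZ-1 with a LexA–MS2 coat fusion and a HIS3 reporter, carrying Pumilio-1 PUF domain libraries and matching RNA elements. The interaction score is the log change in variant frequency from input to selection, computed in log2 with a pseudocount of 1 for absent variants.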
# [2] = target: PUM1 PUF domain R4-GRS (Homo sapiens, UniProt Q14671 828-1176, N971G;H972R;Q975S)
# Summary of the method: as §1
# [3] = target: PUM1 PUF domain R5-WHS (Homo sapiens, UniProt Q14671 828-1176, C1007W;R1008H;Q1011S)
# Summary of the method: as §1
# [4] = target: PUM1 PUF domain R5-TVD (Homo sapiens, UniProt Q14671 828-1176, C1007T;R1008V;Q1011D)
# Summary of the method: as §1
# [5] = target: PUM1 PUF domain R1-MRR (Homo sapiens, UniProt Q14671 828-1176, S863M;Q867R)
# Summary of the method: as §1
# [6] = target: PUM1 PUF domain R1-RIE (Homo sapiens, UniProt Q14671 828-1176, S863R;R864I;Q867E)
# Summary of the method: as §1
# [7] = target: PUM1 PUF domain R3-FFV (Homo sapiens, UniProt Q14671 828-1176, C935F;R936F;Q939V)
# Summary of the method: as §1
# [8] = target: PUM1 PUF domain R5-PFL (Homo sapiens, UniProt Q14671 828-1176, C1007P;R1008F;Q1011L)
# Summary of the method: as §1
# [9] = target: PUM1 PUF domain R5-SAC (Homo sapiens, UniProt Q14671 828-1176, C1007S;R1008A;Q1011C)
# Summary of the method: as §1
# [10] = target: PUM1 PUF domain R4-SFR (Homo sapiens, UniProt Q14671 828-1176, N971S;H972F;Q975R)
# Summary of the method: as §1
sequence,measurement,setting,value
GGCUAGAACUAGUGGAUCCCCCGGCGCCCGGCGGCUCGAGCCCGGGUAAGUGAAAAUAGUCUGCAUGCCGCCGGGCGCCAUGCCUGCAGGUCGACUCUAGAAAACAUG,binding signal,[1],6.4 log2 enrichment (interaction score)
GGCUAGAACUAGUGGAUCCCCCGGCGCCCGGCGGCUCGAGCCCGGGUAAGUGUAAAUAGUCUGCAUGCCGCCGGGCGCCAUGCCUGCAGGUCGACUCUAGAAAACAUG,binding signal,[2],4.09 log2 enrichment (interaction score)
same,binding signal,[3],1.16 log2 enrichment (interaction score)
same,binding signal,[4],0.28 log2 enrichment (interaction score)
GGCUAGAACUAGUGGAUCCCCCGGCGCCCGGCGGCUCGAGCCCGGGUAAGUGUAUAUAGUCUGCAUGCCGCCGGGCGCCAUGCCUGCAGGUCGACUCUAGAAAACAUG,binding signal,[2],2.08 log2 enrichment (interaction score)
GGCUAGAACUAGUGGAUCCCCCGGCGCCCGGCGGCUCGAGCCCGGGUAAGUGUAAAUCGUCUGCAUGCCGCCGGGCGCCAUGCCUGCAGGUCGACUCUAGAAAACAUG,binding signal,[5],2.6 log2 enrichment (interaction score)
GGCUAGAACUAGUGGAUCCCCCGGCGCCCGGCGGCUCGAGCCCGGGUAAGUGUAAAUUGUCUGCAUGCCGCCGGGCGCCAUGCCUGCAGGUCGACUCUAGAAAACAUG,binding signal,[5],5.53 log2 enrichment (interaction score)
same,binding signal,[6],2.99 log2 enrichment (interaction score)
GGCUAGAACUAGUGGAUCCCCCGGCGCCCGGCGGCUCGAGCCCGGGUAAGUGUAAGUAGUCUGCAUGCCGCCGGGCGCCAUGCCUGCAGGUCGACUCUAGAAAACAUG,binding signal,[7],6.72 log2 enrichment (interaction score)
GGCUAGAACUAGUGGAUCCCCCGGCGCCCGGCGGCUCGAGCCCGGGUAAGUGUAAUUAGUCUGCAUGCCGCCGGGCGCCAUGCCUGCAGGUCGACUCUAGAAAACAUG,binding signal,[7],1.62 log2 enrichment (interaction score)
GGCUAGAACUAGUGGAUCCCCCGGCGCCCGGCGGCUCGAGCCCGGGUAAGUGUUAAUAGUCUGCAUGCCGCCGGGCGCCAUGCCUGCAGGUCGACUCUAGAAAACAUG,binding signal,[8],4.31 log2 enrichment (interaction score)
same,binding signal,[3],4.68 log2 enrichment (interaction score)
GGCUAGAACUAGUGGAUCCCCCGGCGCCCGGCGGCUCGAGCCCGGGUAAGUGUGAAUAGUCUGCAUGCCGCCGGGCGCCAUGCCUGCAGGUCGACUCUAGAAAACAUG,binding signal,[9],3.04 log2 enrichment (interaction score)
GGCUAGAACUAGUGGAUCCCCCGGCGCCCGGCGGCUCGAGCCCGGGUAAGUGUACAUAGUCUGCAUGCCGCCGGGCGCCAUGCCUGCAGGUCGACUCUAGAAAACAUG,binding signal,[10],4.24 log2 enrichment (interaction score)
GGCUAGAACUAGUGGAUCCCCCGGCGCCCGGCGGCUCGAGCCCGGGUAAGUGUCAAUAGUCUGCAUGCCGCCGGGCGCCAUGCCUGCAGGUCGACUCUAGAAAACAUG,binding signal,[4],3.26 log2 enrichment (interaction score)
